Bioassay records as filed in PubChem.
Compounds with a hit are over-represented: about 10% of the library has one in this group of screens.
hNpr1 antagonist: human Npr1 receptor antagonism; P16066; HEK293 hNpr1 GloSensor cGMP, ANP-stimulated luminescence; Potency, µM (doses to about 46.3 µM), inactives show at the top dose activity change, negative = inhibition, actives largely listed as inhibitors; actives 1.6% (n = 76,000); AID 1347048; calls by dose curve; also: % is scaled to controls: 0 for no effect and ±100 for the full control effect; nearly all actives have a fitted effect of over 60% in size
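Compound pre-incubated 30 min at room temperature on GloSensor-loaded HEK293 cells stably carrying hNpr1 and the pGS-40F cGMP biosensor. Stimulation uses hNppA at 0.1 nM final; luminescence is taken at baseline and 20 min post-agonist.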
3T3 cytotox: NIH 3T3 cell cytotoxicity | Potency, µM (highest dose often 96.7 µM), for inactives: at the top dose activity change, negative = cytotoxicity, hits mostly inhibitors | NIH 3T3 viability, CellTiter-Glo ATP luminescence, 48-72 h | actives 4.3% (n = 94,000); also: % is scaled to controls: 0 for no effect and ±100 for the full control effect; nearly all actives have a fitted effect of over 55% in size
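Cytotoxicity is measured as loss of cellular ATP: NIH 3T3 cells (400/well) are exposed to compound for 48 or 72 hr at 37 °C, then CellTiter-Glo luminescence is imaged after 10 min at room temperature.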
HEK293 tox: cytotoxic compounds in HEK 293 cells; HEK 293 viability, ATP luminescence (CellTiter-Glo), 48-72 h; Potency, µM (doses to about 115 µM), for inactives: at the highest dose activity change, negative = cytotoxicity, hits mostly inhibitors; actives 6.6% (n = 94,000); AID 1345083; also: % is scaled to controls: 0 for no effect and ±100 for the full control effect; nearly all actives have a fitted effect of over 60% in size
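Cytotoxicity was scored by loss of ATP-coupled luminescence (CellTiter-Glo) in HEK 293 cells. Compound treatment ran 48 or 72 hr at 37 degree Celsius, 5% CO2, 95% humidity.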
GPT2 inhibitor: blocks human glutamate pyruvate transaminase 2; Q8TD30; Recombinant GPT2, coupled pyruvate oxidase/HRP Amplex Red fluorescence; Potency, µM (series often up to 57.7 µM), for inactives: at the highest dose activity change, negative = inhibition, actives largely listed as inhibitors; actives 0.25% (n = 100,000); AID 1671188; also: % is scaled to controls: 0 for no effect and ±100 for the full control effect; nearly all actives have a fitted effect of over 60% in size
Target sequence (Q8TD30 whole entry, looked up): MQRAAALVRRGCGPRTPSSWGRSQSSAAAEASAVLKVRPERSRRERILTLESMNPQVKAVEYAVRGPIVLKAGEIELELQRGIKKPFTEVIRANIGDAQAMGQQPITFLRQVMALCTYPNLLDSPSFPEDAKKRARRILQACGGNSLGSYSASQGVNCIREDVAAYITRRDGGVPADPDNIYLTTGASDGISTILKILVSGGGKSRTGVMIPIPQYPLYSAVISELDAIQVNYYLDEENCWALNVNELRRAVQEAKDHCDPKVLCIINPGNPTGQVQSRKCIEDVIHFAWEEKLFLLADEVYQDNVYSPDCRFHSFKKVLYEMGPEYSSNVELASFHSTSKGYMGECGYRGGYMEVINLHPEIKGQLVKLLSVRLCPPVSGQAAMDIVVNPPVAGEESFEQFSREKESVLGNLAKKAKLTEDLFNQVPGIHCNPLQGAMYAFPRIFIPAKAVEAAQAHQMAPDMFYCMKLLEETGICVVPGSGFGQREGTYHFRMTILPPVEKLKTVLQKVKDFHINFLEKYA
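Fluorescence read-out: pyruvate from GPT2 turnover coupled to pyruvate oxidase, HRP and Amplex Red (0.2mM ThPP, 0.2U/mL PO and HRP, 50uM Amplex final). Substrates 250uM a-KG, 2mM L-alanine; enzyme 10ng/uL; 30 min RT.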
FLuc inh: Photinus pyralis luciferase inhibition; P08659; purified P. pyralis luciferase, luminescence, biochemical; Potency, µM (top dose mostly 115 µM), hits mostly inhibitors; actives 2.5% (n = 76,000); also: % is scaled to controls: 0 for no effect and ±100 for the full control effect; nearly all actives have a fitted effect of over 65% in size
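Luminescence read by CCD imaging after purified firefly luciferase (10nM final) was added to substrate buffer holding 10uM D-luciferin and 10uM ATP, pH 7.5, pre-dosed with compound.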
Npr1 antag conf: hNpr1 antagonism, confirmation assay; Potency, µM (highest dose often 57.6 µM), without a hit: top-dose activity change, negative = inhibition, hits mostly inhibitors; HEK293 hNpr1 cGMP GloSensor luminescence, ANP-stimulated; actives 76% (n = 1,400); shares compounds with hNpr1 antagonist; calls by dose curve; also: nearly all actives have a fitted effect of over 70% in size
Npr2 selectivity: hNpr2 antagonism, selectivity versus Npr1; shares compounds with hNpr1 antagonist; HEK293 hNpr2 GloSensor cGMP luminescence, CNP-stimulated; Potency, µM (titrated, usually from 57.6 µM), for the others: at the highest dose activity change, negative = inhibition, most hits filed as inhibitors; actives 67% (n = 1,400); calls by dose curve; also: nearly all actives have a fitted effect of over 70% in size
FLuc counter: inhibits firefly luciferase, false Npr1 antagonist flag. Potency, µM (titrated, usually from 57.6 µM), for the others: at the highest dose activity change, negative = inhibition, actives largely listed as inhibitors. shares compounds with hNpr1 antagonist. actives 0.7% (n = 1,400). purified FLuc enzyme, luminescence, Km substrate; also: series mostly up to about 58 µM; 0% is about no effect
GloSensor ctrl: counter-screen for Npr1 antagonists: GloSensor control cell line; shares compounds with hNpr1 antagonist; HEK293 GloSensor cGMP, SNP-stimulated, luminescence; Potency, µM (series often up to 57.6 µM), without a hit: top-dose activity change, negative = inhibition, hits mostly inhibitors; actives 69% (n = 1,400); calls by dose curve; also: % is scaled to controls: 0 for no effect and ±100 for the full control effect; nearly all actives have a fitted effect of over 70% in size
* hit, by the source's call; [ ] = another dose, or the depositor's remark. Unless noted, calls follow the shape of the dose curve; as a rule, active = well fitted curve in the direction sought with a large enough effect; inconclusive = small, poorly fitted or top-dose-only effect, or another doubt; inactive = no such curve, though single readings can be large; an effect the other way counts as inactive or inconclusive. Potency is read from the fitted curve at half-maximal effect.

O=C(COc1ccc(Cl)cc1)NC1CCc2n[nH]c(=O)n2CC1 (centres undefined) was read as hNpr1 antagonist -11%, 3T3 cytotox -12%, HEK293 tox -2%, GPT2 inhibitor 3% and FLuc inh inactive.
Screening COc1ccc(-c2nc(C(C)C)nc3c2CCN(C(=O)C(C)(C)C)CC3)cc1 returned hNpr1 antagonist 5%, 3T3 cytotox -33%, HEK293 tox inconclusive, GPT2 inhibitor inconclusive and FLuc inh inactive.
Screening CNc1ccc(-c2noc([C@@H]3CCCN3Cc3ccccn3)n2)cn1 returned hNpr1 antagonist -1%[70.6 µM], 3T3 cytotox inconclusive, HEK293 tox -24%[172 µM], GPT2 inhibitor inactive and FLuc inh inconclusive.
For Cc1ccccc1C(=O)NC[C@@H]1CC[C@H]2C[C@@H]1C2(C)C the results were hNpr1 antagonist -5%[70.6 µM], 3T3 cytotox inconclusive, HEK293 tox inconclusive, GPT2 inhibitor inactive and FLuc inh inactive.
O=C(Nc1ccccc1)c1cc2n(n1)CC(c1ccc(Cl)cc1)OC2 (centres undefined) was read as hNpr1 antagonist 13µM*, 3T3 cytotox -26%, HEK293 tox inconclusive, GPT2 inhibitor 1%, FLuc inh inactive, Npr1 antag conf inconclusive, Npr2 selectivity inconclusive, FLuc counter -1% and GloSensor ctrl inconclusive.
Screening CCc1cccc2c(C(CC(=O)NCCc3ccccc3)c3ccc(OC)c(OC)c3)c[nH]c12 (centres undefined) returned hNpr1 antagonist -16%, 3T3 cytotox inconclusive, HEK293 tox inconclusive, GPT2 inhibitor inactive and FLuc inh inconclusive.
COc1cccc(-c2cnc3[nH]cc(CC(=O)NCc4cccnc4)c3c2)c1 was read as hNpr1 antagonist inconclusive, 3T3 cytotox inconclusive, HEK293 tox inconclusive, GPT2 inhibitor 5%[88.5 µM] and FLuc inh inactive.
For Cc1ccc(C(=O)N2CCN(C(=O)c3nnn4c3COC(c3ccc(F)cc3)C4)CC2)cc1C (centres undefined) the results were hNpr1 antagonist 11µM*, 3T3 cytotox inconclusive, HEK293 tox 45µM*, GPT2 inhibitor 0%, FLuc inh inactive, Npr1 antag conf 27µM*, Npr2 selectivity 22µM*, FLuc counter 0% and GloSensor ctrl 24µM*.
`COc1cccc(-c2noc(CC3CCN(C(=O)c4ccc(F)c(F)c4)CC3)n2)c1` gave hNpr1 antagonist 6.3µM*, 3T3 cytotox inconclusive, HEK293 tox inconclusive, GPT2 inhibitor inactive, FLuc inh inactive, Npr1 antag conf 4.8µM*, Npr2 selectivity 9.7µM*, FLuc counter 0% and GloSensor ctrl 6.1µM*.
For COc1ccc(NC(=O)c2ccc3c(c2)OCCN(C2CCC2)C3)cn1 the results were hNpr1 antagonist -3%[70.6 µM], 3T3 cytotox -21%[138 µM], HEK293 tox inconclusive, GPT2 inhibitor inactive and FLuc inh inactive.
COc1ccc(Cl)cc1C(=O)N1CCN(C(=O)c2nnn3c2COC(c2ccccc2)C3)CC1 (centres undefined) was read as hNpr1 antagonist inconclusive, 3T3 cytotox inconclusive, HEK293 tox inconclusive, GPT2 inhibitor inactive, FLuc inh inactive, Npr1 antag conf inconclusive, Npr2 selectivity inconclusive, FLuc counter 2% and GloSensor ctrl -25%.
For COc1ccccc1CN1CCCn2nc(C)c(-c3ccccc3C(N)=O)c21 the results were hNpr1 antagonist 14µM*, 3T3 cytotox inconclusive, HEK293 tox 22µM*, GPT2 inhibitor -13%[88.5 µM], FLuc inh inactive, Npr1 antag conf 13µM*, Npr2 selectivity 31µM*, FLuc counter 1%[86.2 µM] and GloSensor ctrl 9.9µM*.
COc1ccc(CC(=O)N2CCC(Cc3nc(-c4ccc(OC)cc4)no3)CC2)cc1 was read as hNpr1 antagonist 2.8µM*, 3T3 cytotox inconclusive, HEK293 tox inconclusive, GPT2 inhibitor inactive, FLuc inh inactive, Npr1 antag conf 3.1µM*, Npr2 selectivity 3.4µM*, FLuc counter -2% and GloSensor ctrl 3.4µM*.
For Cc1ccc(CNC(=O)c2ccc3c(c2)CN(Cc2ccc(N(C)C)cc2)CCO3)cc1 the results were hNpr1 antagonist 11µM*, 3T3 cytotox inconclusive, HEK293 tox inconclusive, GPT2 inhibitor 0%, FLuc inh inactive, Npr1 antag conf 24µM*, Npr2 selectivity 27µM*, FLuc counter 2% and GloSensor ctrl 27µM*.
CCOC(=O)[C@@H]1[C@@H](OC(N)=O)C(=O)N(Cc2ccccc2)C12CCN(C(=O)C1CC1)CC2 was read as 3T3 cytotox inconclusive and HEK293 tox -3%.
CCN1CCCCC12Cc1ccccc1CN(C(=O)C(C)C)C2 (centres undefined) was read as 3T3 cytotox -3%, HEK293 tox -22% and GPT2 inhibitor inactive.
Screening Cc1nc(N2CCC(NC(=O)c3nccc4ccccc34)CC2)cc(C(F)(F)F)n1 returned hNpr1 antagonist 11µM*, 3T3 cytotox inconclusive, HEK293 tox inconclusive, GPT2 inhibitor 5%, FLuc inh inactive, Npr1 antag conf 19µM*, Npr2 selectivity 17µM*, FLuc counter 0% and GloSensor ctrl 14µM*.
O=C(CCC1CCCC1)N1CCC2(CC1)CC(N(Cc1ccc(F)cc1)C1CC1)CCO2 (centres undefined) was read as hNpr1 antagonist 3%, 3T3 cytotox inconclusive, HEK293 tox inconclusive, GPT2 inhibitor inactive and FLuc inh inactive.
Screening CCn1cc(S(=O)(=O)NCCc2ncc(C)n2Cc2ccc(F)cc2)cn1 returned hNpr1 antagonist 5%, 3T3 cytotox -19%, HEK293 tox -6%, GPT2 inhibitor inactive and FLuc inh inactive.
Cc1ccc(CN2CC(Oc3ccccc3C(=O)N3CCOCC3)C2)s1 was read as 3T3 cytotox inconclusive, HEK293 tox inconclusive and GPT2 inhibitor inactive.
